Among the data in PubChem BioAssay (EPA / NIEHS) are outcome and AC50 values, retold here.

One may read the AC50 as the midpoint of the concentration-response curve, whichever way the signal moves.

Assay [1] is described as follows: LTEA_HepaRG_LDH_cytotoxicity: Cytotoxicity Assessment in the Life Technologies and Expression Analysis (LTEA) Assay (AID 2283563). The procedure, abridged: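 Human HepaRG hepatic cells are treated with test chemicals for 48 h at up to 100 uM in 0.5% DMSO. Cytotoxicity is scored from medium LDH against the vehicle control.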
A short description of assay [2]: ATG_XTT_Cytotoxicity: Cytotoxicity Assessment in the Attagene TRANS-FACTORIAL HepG2 Assay (AID 2283584). The procedure, abridged:
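Transfect HepG2 with GAL4-UAS reporter units, dose compound, incubate 24 h, then measure viable cell number by XTT. Fit concentration response against DMSO baseline.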

Assay [3] is described as follows: TOX21_p53_BLA_p2_viability: Viability Assessment in the Tox21 HCT-116 p53 Agonism Beta-lactamase Assay, Phase 2 (AID 2283591).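 Also: compound exposure lasted 16 h at 37 °C; actives lower the ATP signal meaning cytotoxicity.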 The essentials:
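Cytotoxicity readout: CellTiter-Glo ATP luminescence, 30 min at room temperature, after the beta-lactamase read. Cells were HCT116 exposed 16 h at 37C to compounds pin-transferred at 217-fold dilution from DMSO stocks.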

Assay [4] concerns the target Cellular tumor antigen p53 (Homo sapiens) (UniProt P04637). Kind of assay: TOX21_p53_BLA_p2_ratio: Tox21 HCT-116 p53 Agonism Beta-lactamase Assay, Ratio, Phase 2 (AID 2283592). The procedure, abridged: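 Cleaved-to-uncleaved substrate ratio (460 vs 530 nm) measured in HCT116 cells with an inducible beta-lactamase reporter linked to p53 activity. Compounds incubated 16 h at 37C before 2 h room-temperature CCF4-AM loading.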

Assay [5] is described as follows: TOX21_p53_BLA_p3_viability: Viability Assessment in the Tox21 HCT-116 p53 Agonism Beta-lactamase Assay, Phase 3 (AID 2283593).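 Also: cells exposed to compound for 16 h before reading.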 The essentials: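 Cellular ATP was quantified by CellTiter-Glo luminescence, read after 30 min at room temperature. Beforehand, HCT116 cells (4000/well) received compound 5 h post-seeding, 217-fold diluted from DMSO, then incubated 16 h at 37C.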

The target in assay [6] is Cellular tumor antigen p53 (Homo sapiens) (UniProt P04637). Kind of assay: TOX21_p53_BLA_p3_ratio: Tox21 HCT-116 p53 Agonism Beta-lactamase Assay, Ratio, Phase 3 (AID 2283596). The essentials:
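Cells were seeded at 4000/well, rested 5 h at 37C, then dosed with DMSO compound solutions (217-fold dilution) for 16 h. CCF4-AM substrate was loaded for 2 h at room temperature, and the 460/530 nm emission ratio was fitted for gain of signal versus DMSO.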

A short description of assay [7]: TOX21_p53_BLA_p4_viability: Viability Assessment in the Tox21 HCT-116 p53 Agonism Beta-lactamase Assay, Phase 4 (AID 2283597).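 Also: hits lower the luminescence signal meaning cytotoxicity.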 The procedure, abridged: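 Viability is taken as cellular ATP: after 16 h compound exposure of HCT116 cells and a 2 h room-temperature CCF4-AM substrate step, CellTiter-Glo reagent is added and luminescence is measured 30 min later.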
Assay [8] has as its target Cellular tumor antigen p53 (Homo sapiens) (UniProt P04637). Kind of assay: TOX21_p53_BLA_p5_ratio: Tox21 HCT-116 p53 Agonism Beta-lactamase Assay, Ratio, Phase 5 (AID 2283599). The essentials:
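Beta-lactamase reporter ratio (blue 460 nm over green 530 nm, 405 nm excitation) after 2 h CCF4-AM loading, in HCT-116 cells exposed 16 h at 37 C to compounds pinned at 217-fold dilution. Increases relative to DMSO baseline scored.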

Assay [9] in a line: TOX21_p53_BLA_p5_viability: Viability Assessment in the Tox21 HCT-116 p53 Agonism Beta-lactamase Assay, Phase 5 (AID 2283600). The procedure, abridged:
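Viability is taken from cellular ATP content, measured by luciferase luminescence in the same wells after the beta-lactamase ratio read. Cells are seeded at 4000 per well and exposed to DMSO-dissolved compounds, diluted 217-fold, for 16 h.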

The target in assay [10] is Cellular tumor antigen p53 (Homo sapiens) (UniProt P04637). Kind of assay: TOX21_p53_BLA_p4_ratio: Tox21 HCT-116 p53 Agonism Beta-lactamase Assay, Ratio, Phase 4 (AID 2283601). The essentials: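 Signal is the blue/green (460nm/530nm) ratio of cleaved versus uncleaved CCF4-AM substrate, read after 2 h substrate loading. Cells were HCT116 carrying the p53-responsive beta-lactamase reporter, dosed 16 h at 37C, 5% CO2; CellTiter-Glo measured in parallel.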
Cellular tumor antigen p53 (Homo sapiens), sequence (P04637 whole entry, looked up): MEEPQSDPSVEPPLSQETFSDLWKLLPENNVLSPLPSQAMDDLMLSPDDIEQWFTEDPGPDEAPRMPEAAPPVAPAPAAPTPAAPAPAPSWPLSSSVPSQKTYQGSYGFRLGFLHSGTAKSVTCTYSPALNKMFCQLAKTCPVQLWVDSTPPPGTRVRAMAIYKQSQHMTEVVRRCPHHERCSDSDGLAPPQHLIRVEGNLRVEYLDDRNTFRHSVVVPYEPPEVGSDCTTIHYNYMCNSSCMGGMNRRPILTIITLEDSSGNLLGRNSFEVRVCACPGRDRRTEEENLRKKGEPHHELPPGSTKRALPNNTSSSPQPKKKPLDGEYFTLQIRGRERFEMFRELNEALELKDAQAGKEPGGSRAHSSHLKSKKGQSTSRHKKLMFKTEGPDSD

Assay [11] is described as follows: Tanguay_ZF_120hpf_MORT_legacy: (Legacy) Oregon State University Tanguay Lab 120 Hour Post-fertilization zebrafish Assay for Mortality (AID 2283633).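 As to AC50: fitted as increase in binary mortality versus DMSO negative control.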 The essentials: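 Mortality endpoint from a multiplexed whole-embryo zebrafish screen. Dechorionated wild-type embryos received compound at 6 hpf and remained under static exposure at 28C until 120 hpf, with death noted as a present/absent call.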

Assay [12] can be described thus: Tanguay_ZF_120hpf_YSE_legacy: (Legacy) Oregon State University Tanguay Lab 120 Hour Post-fertilization zebrafish Assay for Yolk Sac Edema (AID 2283634).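 As to AC50: actives raise the incidence of yolk sac edema above the DMSO baseline.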 The procedure, abridged: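 Readout: presence or absence of yolk sac edema at 120 hpf, fitted upward against DMSO controls. Exposure ran statically from 6 hpf in dechorionated embryos kept at 28C.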
A short description of assay [13]: Tanguay_ZF_120hpf_AXIS_legacy: (Legacy) Oregon State University Tanguay Lab 120 Hour Post-fertilization zebrafish Assay for Body Axis Malformation (AID 2283635). The procedure, abridged:
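Static 6–120 hpf chemical exposure of dechorionated wild-type 5D zebrafish, one per well at 28C; morphology endpoint scored binary at 120 hpf relative to DMSO control.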

Assay [14] is described as follows: Tanguay_ZF_120hpf_EYE_legacy: (Legacy) Oregon State University Tanguay Lab 120 Hour Post-fertilization zebrafish Assay for Eye Malformation (AID 2283636).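 Also: binary presence or absence of eye malformation scored by brightfield in 120 hpf larvae.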 The procedure, abridged:
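Binary brightfield scoring of eye defects at 120 hpf after static exposure from 6 hpf of single pronase-dechorionated wild-type embryos (28C, 0.64% DMSO). Non-mortality endpoints omitted where embryos died; fit vs DMSO.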

The nature of assay [15]: Tanguay_ZF_120hpf_SNOU_legacy: (Legacy) Oregon State University Tanguay Lab 120 Hour Post-fertilization zebrafish Assay for Snout Malformation (AID 2283637). The essentials:
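Binary snout-malformation call at 120 hpf in wild-type 5D embryos, chorion removed by pronase, under static exposure from 6 hpf at 28C (0.64% DMSO). Embryos dying by 24 or 120 hpf excluded.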

Assay [16] is described as follows: Tanguay_ZF_120hpf_JAW_legacy: (Legacy) Oregon State University Tanguay Lab 120 Hour Post-fertilization zebrafish Assay for Jaw Malformation (AID 2283638).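 As to AC50: active means more embryos with jaw malformation than DMSO controls.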 The essentials: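 Static waterborne exposure of dechorionated wild-type (Tropical 5D) zebrafish from 6 to 120 hpf at 28C, 0.64% DMSO vehicle; 5uM trimethyltin chloride served as positive control. Jaw morphology recorded as binary at 120 hpf.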

Assay [17] is described as follows: Tanguay_ZF_120hpf_OTIC_legacy: (Legacy) Oregon State University Tanguay Lab 120 Hour Post-fertilization zebrafish Assay for Otic Vesicle Malformation (AID 2283639). The essentials: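 Statically exposed wild-type 5D zebrafish embryos, kept sealed and dark at 28C through 120 hours post fertilization, were examined by brightfield microscopy for otic vesicle defects. Responses were recorded as present or absent and analysed relative to DMSO.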

A short description of assay [18]: Tanguay_ZF_120hpf_PE_legacy: (Legacy) Oregon State University Tanguay Lab 120 Hour Post-fertilization zebrafish Assay for Pericardial Edema (AID 2283640).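 As to AC50: potency for increased incidence of pericardial edema versus DMSO baseline.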 The essentials:
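Read-out is the presence or absence of pericardial edema at 120 hpf under brightfield, with gain of signal fitted against DMSO controls. Larvae (5D wild-type) were statically exposed at 28C with 0.64% final DMSO.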

The nature of assay [19]: Tanguay_ZF_120hpf_SOMI_legacy: (Legacy) Oregon State University Tanguay Lab 120 Hour Post-fertilization zebrafish Assay for Somite Malformation (AID 2283647). The procedure, abridged:
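5D WT zebrafish; chorion removed 4 hpf; 1 embryo/well from 6 hpf; static exposure to 120 hpf, 28C, 0.64% DMSO final. Endpoint: somite malformation, binary, brightfield. Mortality excluded.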

The nature of assay [20]: Tanguay_ZF_120hpf_BRAI_legacy: (Legacy) Oregon State University Tanguay Lab 120 Hour Post-fertilization zebrafish Assay for Brain Malformation (AID 2283641). The procedure, abridged:
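Brain malformation in Tropical 5D zebrafish was recorded as a binary endpoint after static compound exposure from early development to 120 hpf at 28C. Activity was analysed against DMSO as negative control.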

Where “and” joins values, the source holds several entries; their conditions need not be identical. Equal values may be shown once. Results filed as inconclusive are left out. Where a structure was tested more than once in an assay, its records may differ in their call. Calls of active or inactive are those of the source. The calls were made as follows: active = hit-call score of the fitted dose curve at least 0.9, where 1 is the maximum; inconclusive = response in the unintended direction; inactive = score below 0.9.

As for `O=c1c(-c2ccc(O)cc2)coc2cc(O)ccc12`, the molecule was called inactive in assay [1], in assay [2], in [3], in assay [4], in assay [5] and in assay [6]. In addition, the call in [7], in assay [8], in assay [9], in assay [10], in assay [11] and in [12] was inactive. The outcome in assay [13], in assay [14], in assay [15], in assay [16], in assay [17] and in assay [18] was inactive. For the same molecule, the result in assay [19] was inactive.
As for `ClC1=C(Cl)C(Cl)(Cl)C(Cl)=C1Cl`, the call in assay [1], in assay [2], in [3], in assay [4], in [7] and in [8] was inactive. The outcome in assay [9], in [10], in [12], in assay [13], in assay [14] and in [15] was inactive. The outcome in [16], in assay [17], in assay [18], in assay [20] and in [19] was inactive. Further, the AC50 was 5.7 µM (active) and 3.42 µM (active) in [5]; 19.2 µM (active) and 2.22 µM (active) in assay [6].
With `CCc1ccc(CCOc2ccc(CC3SC(=O)NC3=O)cc2)nc1` (stereo not given), the outcome in assay [1], in [2], in assay [3], in assay [4], in [5] and in assay [6] was inactive. The result in assay [7], in assay [8], in [9], in assay [10], in assay [11] and in [12] was inactive. Also, the molecule was classed as inactive in assay [13], in assay [14], in assay [15], in assay [16], in [17] and in assay [18]. The outcome in [20] and in assay [19] was inactive.
Consider `CCCCCCCCCCCCCCCS(=O)(=O)Oc1ccccc1`, for which the result in [1], in assay [2], in assay [3], in [4], in assay [5] and in assay [7] was inactive. Further, the outcome in assay [8], in assay [10], in [11], in assay [12], in assay [13] and in assay [15] was inactive. For the same molecule, the outcome in [16], in assay [17], in assay [18] and in assay [19] was inactive.
For the molecule `CCCCCCCCC(=O)O`, the result in [1], in assay [2], in assay [3], in assay [4], in [5] and in assay [6] was inactive. The molecule was classed as inactive in assay [7], in assay [8], in assay [9], in [10], in assay [11] and in [12]. Moreover, the result in [13], in [14], in assay [15], in assay [16], in assay [17] and in assay [18] was inactive. The molecule was classed as inactive in assay [20] and in assay [19].
As for `CN(C)C=O`, the result in assay [1], in [2], in [4], in [5], in assay [6] and in assay [7] was inactive. Also, the result in assay [8], in [10], in [11], in [12], in assay [13] and in assay [15] was inactive. The outcome in [16], in [17], in assay [20] and in [19] was inactive.
As for `CC1=C(/C=C/C(C)=C/C=C/C(C)=C/C(=O)O)C(C)(C)CCC1`, the molecule was classed as inactive in assay [1], in assay [2], in assay [4], in assay [5], in assay [6] and in assay [8]. For the same molecule, the outcome in [9] and in assay [10] was inactive. In addition, the AC50 in [5] was 47.8 µM (active); in assay [6], 85.7 µM (active); in assay [8] it was 86900 nM (active); in [11] it was 1540 nM (active); in assay [12], 214 nM (active); in [14] it was 99.9 nM (active). The AC50 in assay [15] was 183 nM (active); in assay [16], 144 nM (active); in [17], 211 nM (active); in assay [18], 193 nM (active); in assay [20], 237 nM (active); in assay [19], 323 nM (active).
